# Reference: PubChem BioAssay (EPA / NIEHS)
# Calls of active or inactive are those of the source. Rule for the calls: active = hit-call score of the fitted dose curve at least 0.9, where 1 is the maximum; inactive = score below 0.9.
# What was measured:
# [1] = read-out: Thrombomodulin, THBD (gene 7056); assay: BSK_CASM3C_Thrombomodulin: BioMAP Diversity Plus: CASM3C Assay for Thrombomodulin Biomarker Activity (AID 2283051); conditions: primary human coronary artery smooth muscle cells; actives raise or lower the signal;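 note: thrombomodulin protein level measured by ELISA 24 h after dosing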
# [2] = read-out: Tissue Factor, F3 (gene 2152); assay: BSK_CASM3C_TissueFactor: BioMAP Diversity Plus: CASM3C Assay for Tissue Factor Biomarker Activity (AID 2283052); conditions: primary human coronary artery smooth muscle cells; actives raise or lower the signal;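 note: cell surface tissue factor protein level read by ELISA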
# [3] = read-out: Interferon-gamma inducible Protein 10 (IP10), CXCL10 (gene 3627); assay: BSK_hDFCGF_IP10: BioMAP Diversity Plus: hDFCGF Assay for Interferon-gamma inducible Protein 10 (IP10) Biomarker Activity (AID 2283053); conditions: primary human foreskin fibroblasts; actives raise or lower the signal
# Outline: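 IP-10 levels, quantified by ELISA, are taken from human foreskin fibroblast cultures 24 h after chemical treatment, with DMSO serving as negative control and baseline for bidirectional analysis.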
# [4] = read-out: Urokinase-type plasminogen activator receptor (uPAR), PLAUR (gene 5329); assay: BSK_CASM3C_uPAR: BioMAP Diversity Plus: CASM3C Assay for Urokinase-type plasminogen activator receptor (uPAR) Biomarker Activity (AID 2283054); conditions: primary human coronary artery smooth muscle cells; actives raise or lower the signal;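 note: cell-surface uPAR protein level quantified by ELISA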
# [5] = read-out: Vascular cell adhesion molecule 1 (VCAM1), VCAM1 (gene 7412); assay: BSK_CASM3C_VCAM1: BioMAP Diversity Plus: CASM3C Assay for Vascular cell adhesion molecule 1 (VCAM1) Biomarker Activity (AID 2283055); conditions: primary human coronary artery smooth muscle cells; actives raise or lower the signal;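 note: VCAM-1 protein level quantified by ELISA on the cells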
# [6] = read-out: Collagen III, COL3A1 (gene 1281); assay: BSK_hDFCGF_CollagenIII: BioMAP Diversity Plus: hDFCGF Assay for Collagen III Biomarker Activity (AID 2283056); conditions: primary human foreskin fibroblasts; actives raise or lower the signal
# Outline: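 Human foreskin primary fibroblasts were exposed to test chemicals for 24 h, after which collagen III was quantified by ELISA. Activity was fitted bidirectionally against DMSO as negative control and baseline.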
# [7] = read-out: Epidermal growth factor receptor (EGFR), EGFR (gene 1956); assay: BSK_hDFCGF_EGFR: BioMAP Diversity Plus: hDFCGF Assay for Epidermal growth factor receptor (EGFR) Biomarker Activity (AID 2283057); conditions: primary human foreskin fibroblasts; actives raise or lower the signal
# Outline: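 Measured by ELISA: EGFR levels on primary human foreskin fibroblasts 24 h after chemical treatment, analysed relative to DMSO with bidirectional fitting.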
# [8] = BSK_hDFCGF_Proliferation: Cell Proliferation Assessment in the BioMAP Diversity Plus: hDFCGF Assay (AID 2283059); conditions: primary human foreskin fibroblasts;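 note: curves fitted for both rise and fall of signal versus DMSO baseline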
# Outline: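 This proliferation readout used SRB total-protein staining of human foreskin fibroblasts […], normalized to DMSO with bidirectional curve fitting.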
# [9] = read-out: Macrophage colony-stimulating factor (MCSF), CSF1 (gene 1435); assay: BSK_hDFCGF_MCSF: BioMAP Diversity Plus: hDFCGF Assay for Macrophage colony-stimulating factor (MCSF) Biomarker Activity (AID 2283060); conditions: primary human foreskin fibroblasts; actives raise or lower the signal
# Outline: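 Human foreskin primary fibroblasts were treated with test chemical for 24 h, and M-CSF was then measured by ELISA. Data were fitted bidirectionally against DMSO as the negative control and activity baseline.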
# [10] = BSK_hDFCGF_SRB: Viability Assessment in the BioMAP Diversity Plus: hDFCGF Assay (AID 2283061); conditions: primary human foreskin fibroblasts;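 note: cells exposed to compound for 24 h before the read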
# Outline: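 Human foreskin primary fibroblasts were treated with compound and assessed 24 h after dosing. Total protein was measured by sulforhodamine B staining (0.1% SRB after 10% TCA fixation, 560 nm read) as a cytotoxicity marker, with bidirectional fitting against DMSO baseline.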
# [11] = read-out: TIMP metallopeptidase inhibitor 1 (TIMP1), TIMP1 (gene 7076); assay: BSK_hDFCGF_TIMP1: BioMAP Diversity Plus: hDFCGF Assay for TIMP metallopeptidase inhibitor 1 (TIMP1) Biomarker Activity (AID 2283062); conditions: primary human foreskin fibroblasts; actives raise or lower the signal
# Outline: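 Primary human foreskin fibroblasts in the hDFCGF system were dosed with compound for 24 h, then TIMP-1 was measured by ELISA. Activity was fitted bidirectionally relative to DMSO control; parallel SRB staining assessed cytotoxicity.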
# [12] = read-out: Monokine induced gamma interferon (MIG), CXCL9 (gene 4283); assay: BSK_hDFCGF_MIG: BioMAP Diversity Plus: hDFCGF Assay for Monokine induced gamma interferon (MIG) Biomarker Activity (AID 2283063); conditions: primary human foreskin fibroblasts; actives raise or lower the signal
# Outline: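 ELISA read-out of MIG from primary human dermal fibroblasts 24 h post-dosing. Gain or loss of signal fitted bidirectionally, DMSO as baseline.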
# [13] = read-out: Vascular cell adhesion molecule 1 (VCAM1), VCAM1 (gene 7412); assay: BSK_hDFCGF_VCAM1: BioMAP Diversity Plus: hDFCGF Assay for Vascular cell adhesion molecule 1 (VCAM1) Biomarker Activity (AID 2283065); conditions: primary human foreskin fibroblasts; actives raise or lower the signal
# Outline: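 Primary human foreskin fibroblasts (hDFCGF system) were dosed with chemical and VCAM-1 was measured by ELISA 24 h later. Bidirectional curve fitting used DMSO as negative control and activity baseline.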
# [14] = read-out: Plasminogen activator inhibitor-1 (PAI1), SERPINE1 (gene 5054); assay: BSK_hDFCGF_PAI1: BioMAP Diversity Plus: hDFCGF Assay for Plasminogen activator inhibitor-1 (PAI1) Biomarker Activity (AID 2283066); conditions: primary human foreskin fibroblasts; actives raise or lower the signal
# Outline: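 PAI-1 levels, determined by ELISA, served as the endpoint in human foreskin fibroblast cultures exposed to compound for 24 h, with DMSO as baseline.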
# [15] = read-out: Intercellular Adhesion Molecule 1 (ICAM1), ICAM1 (gene 3383); assay: BSK_KF3CT_ICAM1: BioMAP Diversity Plus: KF3CT Assay for Intercellular Adhesion Molecule 1 (ICAM1) Biomarker Activity (AID 2283067); conditions: primary human keratinocytes with fibroblasts; actives raise or lower the signal
# Outline: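 Human keratinocyte plus foreskin fibroblast primary co-culture was exposed to chemical for 24 h. ICAM-1 was then quantified by ELISA, and the data were fit bidirectionally against DMSO as the negative control and baseline.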
# [16] = read-out: Interferon-gamma inducible Protein 10 (IP10), CXCL10 (gene 3627); assay: BSK_KF3CT_IP10: BioMAP Diversity Plus: KF3CT Assay for Interferon-gamma inducible Protein 10 (IP10) Biomarker Activity (AID 2283068); conditions: primary human keratinocytes with fibroblasts; actives raise or lower the signal
# Outline: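 Signal is secreted/surface IP-10 by ELISA in a human primary skin co-culture of keratinocytes and foreskin fibroblasts, taken 24 h post-dosing; DMSO served as negative control.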
# [17] = BSK_KF3CT_SRB: Viability Assessment in the BioMAP Diversity Plus: KF3CT Assay (AID 2283069); conditions: primary human keratinocytes with fibroblasts;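 note: fitted for both signal gain and loss against DMSO baseline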
# Outline: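 Keratinocytes co-cultured with foreskin fibroblasts (human primary); chemical added, 24 h; fix 10% TCA, stain 0.1% SRB, A560. Bidirectional fit vs DMSO.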
# [18] = read-out: Interleukin-1 alpha (IL1a), IL1A (gene 3552); assay: BSK_KF3CT_IL1a: BioMAP Diversity Plus: KF3CT Assay for Interleukin-1 alpha (IL1a) Biomarker Activity (AID 2283070); conditions: primary human keratinocytes with fibroblasts; actives raise or lower the signal
# Outline: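 Chemicals were dosed onto co-cultured human keratinocytes and foreskin fibroblasts, IL-1a was quantified by ELISA at 24 h, and activity was fitted in both directions relative to DMSO controls.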
# [19] = read-out: Matrix Metallopeptidase 1 (MMP1), MMP1 (gene 4312); assay: BSK_hDFCGF_MMP1: BioMAP Diversity Plus: hDFCGF Assay for Matrix Metallopeptidase 1 (MMP1) Biomarker Activity (AID 2283064); conditions: primary human foreskin fibroblasts; actives raise or lower the signal
# Outline: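 hDFCGF primary fibroblasts (human foreskin); chemical added; 24 h; MMP1 by ELISA; bidirectional fit vs DMSO.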
smiles,measurement,setting,value
IC(I)I,outcome,[1],inactive
same,outcome,[2],inactive
same,outcome,[3],inactive
same,AC50,[4],584 nM (active)
same,outcome,[5],inactive
same,outcome,[6],inactive
same,outcome,[7],inactive
same,outcome,[8],inactive
same,outcome,[9],inactive
same,outcome,[10],inactive
same,outcome,[11],inactive
same,outcome,[12],inactive
same,outcome,[13],inactive
same,outcome,[14],inactive
same,outcome,[15],inactive
same,outcome,[16],inactive
same,outcome,[17],inactive
same,outcome,[18],inactive
O=C1OC[C@H](Cc2cccc(O)c2)[C@H]1Cc1cccc(O)c1,outcome,[1],inactive
same,outcome,[2],inactive
same,outcome,[3],inactive
same,outcome,[4],inactive
same,outcome,[5],inactive
same,outcome,[6],inactive
same,outcome,[7],inactive
same,outcome,[8],inactive
same,outcome,[9],inactive
same,outcome,[10],inactive
same,outcome,[11],inactive
same,outcome,[12],inactive
same,outcome,[19],inactive
same,outcome,[14],inactive
same,outcome,[15],inactive
same,outcome,[16],inactive
same,outcome,[17],inactive
same,outcome,[18],inactive
C=C(C)C(=O)OCCOCCOCCOC(=O)C(=C)C,outcome,[1],inactive
same,outcome,[2],inactive
same,outcome,[3],inactive
same,outcome,[4],inactive
same,outcome,[5],inactive
same,outcome,[6],inactive
same,outcome,[7],inactive
same,outcome,[8],inactive
same,AC50,[9],81.9 nM (active)
same,outcome,[10],inactive
same,outcome,[11],inactive
same,outcome,[12],inactive
same,outcome,[19],inactive
same,AC50,[14],51.8 nM (active)
same,outcome,[15],inactive
same,outcome,[16],inactive
same,outcome,[17],inactive
same,AC50,[18],41 nM (active)
